Experiment in all cases: DAPPL (digital affinity profiling via proximity ligation, sequencing); 10 mM Tris-HCl pH 7.5, 50 mM NaCl, 1 mM DTT, 4% glycerol, room temperature, 30 min; GST-TFs on glutathione beads, 16-mer random dsDNA library, 0.1% formaldehyde crosslink after washing; high values mean tight binding
Settings in all cases: protein: recombinant; tags: N-terminal GST; dsDNA, one strand shown

The target in experiment [1] is T1, FLI1 (Homo sapiens, UniProt Q01543 1-452).
T1 sequence: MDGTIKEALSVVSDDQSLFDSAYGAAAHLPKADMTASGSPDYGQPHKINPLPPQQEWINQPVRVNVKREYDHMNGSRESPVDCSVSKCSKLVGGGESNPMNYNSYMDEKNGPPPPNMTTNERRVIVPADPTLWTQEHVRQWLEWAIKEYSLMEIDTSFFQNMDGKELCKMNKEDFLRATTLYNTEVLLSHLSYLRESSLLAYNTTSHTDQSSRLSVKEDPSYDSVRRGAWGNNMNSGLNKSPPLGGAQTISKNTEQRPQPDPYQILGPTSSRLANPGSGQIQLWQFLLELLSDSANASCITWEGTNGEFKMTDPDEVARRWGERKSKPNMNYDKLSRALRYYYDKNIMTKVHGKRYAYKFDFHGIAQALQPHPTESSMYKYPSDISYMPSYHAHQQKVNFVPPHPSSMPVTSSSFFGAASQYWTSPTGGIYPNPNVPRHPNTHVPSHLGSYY
An outline of the steps:
(§1)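 Human transcription factors were made in yeast as GST fusions, captured on glutathione beads and barcoded with DNA. With a tag-only sample included, the pool was incubated with 200 nmole of a random double-stranded 16-mer DNA library in Tris/NaCl/DTT/glycerol buffer at room temperature for 30 min, then crosslinked with 0.1% formaldehyde after washing, ligated by proximity, amplified and sequenced. For binding signal, each hexamer's read frequency for a factor is divided by its frequency for the tag-only sample.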

The target in experiment [2] is T2, ELK1 (Homo sapiens, UniProt P19419 1-428).
T2 sequence: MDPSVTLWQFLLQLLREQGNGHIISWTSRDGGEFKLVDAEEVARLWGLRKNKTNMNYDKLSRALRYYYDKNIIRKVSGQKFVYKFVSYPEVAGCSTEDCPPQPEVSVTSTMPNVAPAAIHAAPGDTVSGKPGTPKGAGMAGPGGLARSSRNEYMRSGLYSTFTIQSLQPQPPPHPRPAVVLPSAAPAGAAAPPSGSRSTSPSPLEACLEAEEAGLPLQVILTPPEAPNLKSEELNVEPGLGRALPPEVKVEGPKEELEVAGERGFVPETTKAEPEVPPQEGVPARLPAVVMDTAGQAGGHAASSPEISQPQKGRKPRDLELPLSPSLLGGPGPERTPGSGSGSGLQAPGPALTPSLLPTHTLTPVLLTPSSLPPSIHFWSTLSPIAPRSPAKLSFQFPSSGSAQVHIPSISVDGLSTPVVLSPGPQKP
An outline of the steps:
as §1

For experiment [3], the target named is T3, GABPA (Homo sapiens, UniProt Q06546 1-454).
T3 sequence: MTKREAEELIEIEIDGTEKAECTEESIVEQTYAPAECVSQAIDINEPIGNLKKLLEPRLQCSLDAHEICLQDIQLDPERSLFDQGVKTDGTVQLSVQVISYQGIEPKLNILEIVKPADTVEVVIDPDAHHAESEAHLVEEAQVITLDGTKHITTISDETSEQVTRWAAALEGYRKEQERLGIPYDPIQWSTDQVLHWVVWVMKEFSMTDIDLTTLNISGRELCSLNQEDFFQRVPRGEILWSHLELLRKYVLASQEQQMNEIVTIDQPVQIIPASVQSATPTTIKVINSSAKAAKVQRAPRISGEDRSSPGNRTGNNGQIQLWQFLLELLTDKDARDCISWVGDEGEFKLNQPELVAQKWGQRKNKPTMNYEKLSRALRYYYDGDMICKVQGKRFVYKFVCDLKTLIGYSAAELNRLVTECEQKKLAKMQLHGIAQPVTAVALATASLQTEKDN
An outline of the steps: as §1

The target in experiment [4] is T4, ERG (Homo sapiens, UniProt P11308 1-479).
T4 sequence: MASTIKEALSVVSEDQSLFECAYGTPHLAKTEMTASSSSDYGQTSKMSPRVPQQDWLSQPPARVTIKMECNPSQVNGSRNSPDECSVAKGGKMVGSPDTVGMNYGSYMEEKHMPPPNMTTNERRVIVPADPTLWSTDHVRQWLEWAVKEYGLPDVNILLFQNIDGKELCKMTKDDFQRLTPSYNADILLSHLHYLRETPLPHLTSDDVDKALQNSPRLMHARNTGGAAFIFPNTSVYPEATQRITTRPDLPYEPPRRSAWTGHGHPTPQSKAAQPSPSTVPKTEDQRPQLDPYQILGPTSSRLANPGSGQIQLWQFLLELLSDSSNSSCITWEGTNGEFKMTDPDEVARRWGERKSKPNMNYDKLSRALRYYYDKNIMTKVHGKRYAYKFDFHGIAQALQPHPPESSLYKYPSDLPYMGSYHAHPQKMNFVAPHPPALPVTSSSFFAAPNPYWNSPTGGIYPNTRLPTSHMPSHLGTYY
An outline of the steps:
as §1

Experiment [5] deals with ELF1 (Homo sapiens, UniProt P32519 1-619). An outline of the steps: as §1
ELF1, sequence (P32519 whole entry): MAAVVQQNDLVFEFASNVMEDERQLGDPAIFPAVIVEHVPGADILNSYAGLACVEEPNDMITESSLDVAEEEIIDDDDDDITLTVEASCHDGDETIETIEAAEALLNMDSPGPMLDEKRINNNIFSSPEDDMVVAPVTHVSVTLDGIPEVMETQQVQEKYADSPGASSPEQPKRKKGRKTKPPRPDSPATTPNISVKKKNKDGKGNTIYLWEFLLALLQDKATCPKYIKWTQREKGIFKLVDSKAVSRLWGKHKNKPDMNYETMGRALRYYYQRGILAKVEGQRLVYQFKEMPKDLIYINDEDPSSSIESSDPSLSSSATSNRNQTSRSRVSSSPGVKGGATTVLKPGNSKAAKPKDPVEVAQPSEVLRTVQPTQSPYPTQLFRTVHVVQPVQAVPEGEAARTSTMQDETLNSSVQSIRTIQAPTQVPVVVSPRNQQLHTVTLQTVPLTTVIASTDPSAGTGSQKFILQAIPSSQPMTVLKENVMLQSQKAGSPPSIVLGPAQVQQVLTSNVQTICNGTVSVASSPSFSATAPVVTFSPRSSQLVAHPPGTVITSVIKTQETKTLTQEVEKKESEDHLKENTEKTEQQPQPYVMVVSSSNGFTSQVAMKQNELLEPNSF
Experiment [6] addresses T5, EHF (Homo sapiens, UniProt Q9NZC4 1-300).
T5 sequence: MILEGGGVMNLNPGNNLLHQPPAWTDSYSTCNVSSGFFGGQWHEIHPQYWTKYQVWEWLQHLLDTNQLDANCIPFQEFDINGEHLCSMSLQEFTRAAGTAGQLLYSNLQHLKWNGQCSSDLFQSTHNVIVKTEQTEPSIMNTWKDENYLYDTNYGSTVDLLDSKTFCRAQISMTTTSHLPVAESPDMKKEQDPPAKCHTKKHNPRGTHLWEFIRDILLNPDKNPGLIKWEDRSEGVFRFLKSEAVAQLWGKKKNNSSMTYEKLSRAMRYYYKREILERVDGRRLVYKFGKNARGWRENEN
An outline of the steps: as §1

Experiment [7] deals with SPI1 (Homo sapiens, UniProt P17947 1-270). An outline of the steps:
as §1

Experiment [8] addresses SPIB (Homo sapiens, UniProt Q01892 1-262). An outline of the steps: as §1
The target of experiment [9] is T6, ELK3 (Homo sapiens, UniProt P41970 1-407).
T6 sequence: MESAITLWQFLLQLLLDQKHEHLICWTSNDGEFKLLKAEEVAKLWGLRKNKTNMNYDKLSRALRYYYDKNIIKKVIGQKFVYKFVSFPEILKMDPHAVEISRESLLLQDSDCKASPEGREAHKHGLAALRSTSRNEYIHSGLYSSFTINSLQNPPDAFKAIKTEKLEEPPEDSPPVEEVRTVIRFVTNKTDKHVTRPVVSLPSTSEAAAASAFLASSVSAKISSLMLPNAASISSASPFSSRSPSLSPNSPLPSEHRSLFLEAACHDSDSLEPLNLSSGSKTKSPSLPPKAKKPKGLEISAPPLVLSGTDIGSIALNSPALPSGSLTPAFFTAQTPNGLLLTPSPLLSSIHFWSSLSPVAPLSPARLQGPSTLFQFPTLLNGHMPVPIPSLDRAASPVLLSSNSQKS
An outline of the steps:
as §1

SPIB, sequence (Q01892 whole entry): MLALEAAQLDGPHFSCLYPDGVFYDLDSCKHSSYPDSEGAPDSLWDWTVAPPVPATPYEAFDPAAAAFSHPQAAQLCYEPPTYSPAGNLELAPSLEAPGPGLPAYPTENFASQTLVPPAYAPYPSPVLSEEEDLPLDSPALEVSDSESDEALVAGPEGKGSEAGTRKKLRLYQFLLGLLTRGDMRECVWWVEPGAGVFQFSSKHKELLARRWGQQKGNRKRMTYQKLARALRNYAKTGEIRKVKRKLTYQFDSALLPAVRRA

As to CTGAGC, the binding signal is 1.08 fold enrichment (6-mer frequency, TF over GST control) in experiment [1]; 1.15 fold enrichment (6-mer frequency, TF over GST control) in [2]; 1.18 fold enrichment (6-mer frequency, TF over GST control) in [3]; 1.09 fold enrichment (6-mer frequency, TF over GST control) in [4]; 1.19 fold enrichment (6-mer frequency, TF over GST control) in experiment [5]; 1.18 fold enrichment (6-mer frequency, TF over GST control) in experiment [6]. Moreover, the binding signal in [7] is 1.11 fold enrichment (6-mer frequency, TF over GST control); in experiment [8], 1.06 fold enrichment (6-mer frequency, TF over GST control); in experiment [9], 1.18 fold enrichment (6-mer frequency, TF over GST control).

For the sequence CTCCCT, the binding signal in experiment [1] was 1.61 fold enrichment (6-mer frequency, TF over GST control); in [2], 1.43 fold enrichment (6-mer frequency, TF over GST control); in experiment [3], 1.54 fold enrichment (6-mer frequency, TF over GST control); in [4], 1.62 fold enrichment (6-mer frequency, TF over GST control); in experiment [5], 1.68 fold enrichment (6-mer frequency, TF over GST control); in experiment [6], 1.52 fold enrichment (6-mer frequency, TF over GST control). Also, the binding signal was 1.49 fold enrichment (6-mer frequency, TF over GST control) in experiment [7]; 1.66 fold enrichment (6-mer frequency, TF over GST control) in [8]; 1.5 fold enrichment (6-mer frequency, TF over GST control) in experiment [9].

Consider CTAAGC, for which the binding signal in [1] is 1.09 fold enrichment (6-mer frequency, TF over GST control); in experiment [2], 1.06 fold enrichment (6-mer frequency, TF over GST control); in experiment [3], 1.08 fold enrichment (6-mer frequency, TF over GST control); in [4] it was 1.11 fold enrichment (6-mer frequency, TF over GST control); in [5], 1.15 fold enrichment (6-mer frequency, TF over GST control); in [6], 1.14 fold enrichment (6-mer frequency, TF over GST control). The binding signal in [7] was 1.03 fold enrichment (6-mer frequency, TF over GST control); in experiment [8] it was 1.16 fold enrichment (6-mer frequency, TF over GST control); in [9], 1.03 fold enrichment (6-mer frequency, TF over GST control).

TGGCCC: the binding signal in experiment [1] is 1.02 fold enrichment (6-mer frequency, TF over GST control); in [2], 1.13 fold enrichment (6-mer frequency, TF over GST control); in experiment [3], 1.24 fold enrichment (6-mer frequency, TF over GST control); in experiment [4] it was 1.13 fold enrichment (6-mer frequency, TF over GST control); in [5] it was 1.05 fold enrichment (6-mer frequency, TF over GST control); in [6], 1.02 fold enrichment (6-mer frequency, TF over GST control). The binding signal in experiment [7] was 1.17 fold enrichment (6-mer frequency, TF over GST control); in experiment [8], 1.12 fold enrichment (6-mer frequency, TF over GST control); in experiment [9], 1.16 fold enrichment (6-mer frequency, TF over GST control).

With GGAAAT, the binding signal in experiment [1] was 2.51 fold enrichment (6-mer frequency, TF over GST control); in experiment [2], 2.64 fold enrichment (6-mer frequency, TF over GST control); in experiment [3], 2.39 fold enrichment (6-mer frequency, TF over GST control); in experiment [4], 3.22 fold enrichment (6-mer frequency, TF over GST control); in experiment [5] it was 2.39 fold enrichment (6-mer frequency, TF over GST control); in [6], 3.06 fold enrichment (6-mer frequency, TF over GST control). Also, the binding signal in [7] is 2.6 fold enrichment (6-mer frequency, TF over GST control); in experiment [8] it was 2.88 fold enrichment (6-mer frequency, TF over GST control); in experiment [9], 2.69 fold enrichment (6-mer frequency, TF over GST control).

Regarding GTTCCG, the binding signal in [1] is 1.81 fold enrichment (6-mer frequency, TF over GST control); in experiment [2] it was 2.02 fold enrichment (6-mer frequency, TF over GST control); in experiment [3], 1.64 fold enrichment (6-mer frequency, TF over GST control); in experiment [4], 1.95 fold enrichment (6-mer frequency, TF over GST control); in experiment [5], 1.78 fold enrichment (6-mer frequency, TF over GST control); in experiment [6], 2.05 fold enrichment (6-mer frequency, TF over GST control). Further, the binding signal in experiment [7] is 2.19 fold enrichment (6-mer frequency, TF over GST control); in [8] it was 2.15 fold enrichment (6-mer frequency, TF over GST control); in experiment [9], 1.71 fold enrichment (6-mer frequency, TF over GST control).

Regarding GCGTTC, the binding signal in experiment [1] is 1.07 fold enrichment (6-mer frequency, TF over GST control); in [2] it was 1.06 fold enrichment (6-mer frequency, TF over GST control); in experiment [3], 1.08 fold enrichment (6-mer frequency, TF over GST control); in [4], 1.03 fold enrichment (6-mer frequency, TF over GST control); in [5], 1.12 fold enrichment (6-mer frequency, TF over GST control); in [6], 1.06 fold enrichment (6-mer frequency, TF over GST control). Besides, the binding signal was 1.08 fold enrichment (6-mer frequency, TF over GST control) in experiment [7]; 1.12 fold enrichment (6-mer frequency, TF over GST control) in [8]; 1.13 fold enrichment (6-mer frequency, TF over GST control) in experiment [9].
